“And” between values parts separate entries of the source, which are not always exact repeats. Equal entries are not always repeated. The whole screen tested about 5,500 compounds, of which about 2,000 (36%) were called active. Not shown: some 18% with an inconclusive outcome. Rule as the data show it: active = normalized growth mostly below about 0.91 (no sharp cut-off); inconclusive = no clear call, values can overlap the other calls; inactive = mostly above about 0.92. This is one part of the list.
Experiment: chemical genetic growth profiling, strain panel (AID 1159580);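 also: tested at 20 µM; growth read once vehicle control cultures reached saturation at 30 °C; 1 = growth at the plate median or of vehicle wells; lower values mean less growth of the strain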
Conditions: S. cerevisiae deletion strains, growth OD

Measured: normalized growth

Nc1ccc(S(=O)(=O)Nc2ccc(Cl)nn2)cc1
inactive: locus YAL013W, strain DEP1, stronger effect = lower value 1.01 | locus YAL021C, strain ccr4, stronger effect = lower value 0.982 | locus YAL026C, strain drs2, stronger effect = lower value 0.996 | locus YAL030W, strain snc1, stronger effect = lower value 0.985 | locus YBL061C, strain skt5, stronger effect = lower value 0.984 | locus YBR009C, strain hhf1, stronger effect = lower value 0.994 | locus YBR021W, strain FUR4, stronger effect = lower value 0.977 | locus YBR023C, strain chs3, stronger effect = lower value 0.984 | locus YBR171W, strain sec66, stronger effect = lower value 0.976 | locus YBR229C, strain ROT2, stronger effect = lower value 0.995 | locus YBR231C, strain swc5, stronger effect = lower value 0.995 | locus YBR279W, strain paf1, stronger effect = lower value 0.998 | locus YCL011C, strain gbp2, stronger effect = lower value 0.987 | locus YCL016C, strain dcc1, stronger effect = lower value 0.971 | locus YCL029C, strain bik1, stronger effect = lower value 0.996 | locus YCL061C, strain MRC1, stronger effect = lower value 0.984 | locus YCL069W, strain vba3, stronger effect = lower value 0.993 | locus YCR088W, strain abp1, stronger effect = lower value 0.987 | locus YDL005C, strain med2, stronger effect = lower value 0.996 | locus YDL035C, strain GPR1, stronger effect = lower value 1.02 | locus YDL040C, strain nat1, stronger effect = lower value 0.992 | locus YDL074C, strain BRE1, stronger effect = lower value 0.978 | locus YDL101C, strain DUN1, stronger effect = lower value 1.01 | locus YDL134C, strain PPH21, stronger effect = lower value 1.01 | locus YDL185W, strain tfp1, stronger effect = lower value 1.01 | locus YDL192W, strain arf1, stronger effect = lower value 1.01 | locus YDR001C, strain nth1, stronger effect = lower value 0.987 | locus YDR069C, strain doa4, stronger effect = lower value 0.999 | locus YDR101C, strain arx1, stronger effect = lower value 0.961 | locus YDR137W, strain rgp1, stronger effect = lower value 0.996 | locus YDR150W, strain NUM1, stronger effect = lower value 0.999 | locus YDR159W, strain sac3, stronger effect = lower value 1.02 | locus YDR162C, strain NBP2, stronger effect = lower value 1.02 | locus YDR195W, strain ref2 0.968 | locus YDR297W, strain sur2, stronger effect = lower value 0.993 | locus YDR318W, strain mcm21, stronger effect = lower value 1 | locus YDR334W, strain swr1, stronger effect = lower value 0.984 | locus YDR335W, strain msn5, stronger effect = lower value 0.994 | locus YDR388W, stronger effect = lower value 1.01 | locus YDR392W, strain spt3, stronger effect = lower value 0.929 | locus YDR502C, strain sam2, stronger effect = lower value 1 | locus YEL003W, strain gim4, stronger effect = lower value 1 | locus YEL037C, strain rad23, stronger effect = lower value 0.991 | locus YEL061C, strain CIN8 (second series), stronger effect = lower value 0.992 | locus YEL061C, strain CIN8, stronger effect = lower value 1 | locus YER015W, strain faa2, stronger effect = lower value 0.973 | locus YER016W, strain bim1, stronger effect = lower value 1 | locus YER110C, stronger effect = lower value 1.01 | locus YER111C, strain swi4, stronger effect = lower value 0.986 | locus YER155C, strain BEM2 (second series), stronger effect = lower value 1 | locus YER155C, strain BEM2, stronger effect = lower value 0.998 | locus YER167W, strain BCK2, stronger effect = lower value 1.01 | locus YFR010W, strain ubp6, stronger effect = lower value 0.99 | locus YGL078C, strain dbp3, stronger effect = lower value 1 | locus YGL086W, strain mad1, stronger effect = lower value 0.988 | locus YGL167C, strain pmr1, stronger effect = lower value 0.983 | locus YGL173C, strain kem1, stronger effect = lower value 0.99 | locus YGL227W, strain vid30, stronger effect = lower value 0.979 | locus YGL240W, strain doc1, stronger effect = lower value 0.992 | locus YGL248W, strain PDE1, stronger effect = lower value 0.999 | locus YGL253W, strain hxk2, stronger effect = lower value 1 | locus YGR135W, strain pre9, stronger effect = lower value 1.06 | locus YGR252W, strain gcn5, stronger effect = lower value 1.04 | locus YHR013C, strain ard1, stronger effect = lower value 0.965 | locus YHR027C, strain rpn1, stronger effect = lower value 0.995 | locus YHR030C, strain SLT2, stronger effect = lower value 1 and 0.995 | locus YHR079C, strain IRE1 (second series), stronger effect = lower value 1.01 | locus YHR079C, strain IRE1, stronger effect = lower value 0.989 | locus YHR094C, strain hxt1, stronger effect = lower value 1.01 | locus YHR129C, strain ARP1, stronger effect = lower value 1.01 | locus YHR142W, strain chs7, stronger effect = lower value 0.994 | locus YHR200W, strain rpn10, stronger effect = lower value 1 | locus YIL066C, strain RNR3, stronger effect = lower value 0.992 | locus YIL073C, strain SPO22, stronger effect = lower value 1.07 | locus YIL125W, strain kgd1, stronger effect = lower value 0.994 | locus YIR030C, strain dcg1, stronger effect = lower value 1.01 | locus YJL092W, strain hpr5, stronger effect = lower value 0.983 | locus YJL095W, strain BCK1 (second series), stronger effect = lower value 0.988 | locus YJL095W, strain BCK1, stronger effect = lower value 1.01 and 0.984 | locus YJL115W, strain asf1, stronger effect = lower value 0.991 | locus YJL129C, strain trk1, stronger effect = lower value 1.01 | locus YJL134W, strain LCB3, stronger effect = lower value 1.01 | locus YJL154C, strain vps35, stronger effect = lower value 0.986 | locus YJL164C, strain tpk1, stronger effect = lower value 0.985 | locus YJL166W, strain qcr8, stronger effect = lower value 0.984 | locus YJL168C, strain set2, stronger effect = lower value 1 | locus YJL187C, strain SWE1 (second series), stronger effect = lower value 0.992 | locus YJL187C, strain SWE1, stronger effect = lower value 0.986

From PubChem BioAssay AID1159580 (chemical genetic matrix, 2015)
